Rows were chosen to be rich in hits. Some 4.2% of all compounds tested hit in one or more screens of this group.
CHOP inhibitor = CHOP inhibition in unfolded protein response | AID 2732 | inhibition, % at 10 µM | actives 3.8% (n = 220,000) | CHO-K1 CHOP-promoter luciferase, tunicamycin-induced, 15-18 h;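 active = compounds that reduced the stress-induced luciferase reporter signal by more than about 70% of percent inhibition, limit read from the data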
S1P4 antag = blocks the human S1P4 receptor; inhibition, % at 4.98 µM; O95977; actives 0.26% (n = 220,000); S1P4-expressing cells, antagonist mode, reporter read-out; AID 1510; in the data active = inhibition above about 29%
Target sequence (O95977 whole entry, looked up): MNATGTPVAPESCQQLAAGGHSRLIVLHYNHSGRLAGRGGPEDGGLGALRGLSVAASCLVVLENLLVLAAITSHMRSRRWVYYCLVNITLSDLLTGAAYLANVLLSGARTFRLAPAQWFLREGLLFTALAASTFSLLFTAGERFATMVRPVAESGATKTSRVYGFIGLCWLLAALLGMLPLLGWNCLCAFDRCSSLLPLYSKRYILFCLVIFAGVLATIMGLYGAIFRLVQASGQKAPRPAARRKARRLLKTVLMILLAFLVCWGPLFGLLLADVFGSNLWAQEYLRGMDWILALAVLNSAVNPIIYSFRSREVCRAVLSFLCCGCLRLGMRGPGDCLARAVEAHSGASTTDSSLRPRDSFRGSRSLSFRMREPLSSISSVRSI
S1P4 ag = agonists of human S1P4 receptor. actives 0.35% (n = 220,000). AID 1509. O95977. S1P4-expressing cell line, agonist reporter assay. activation, % at 4.98 µM; in the data active = activation above about 11%
Hsp70 activator = switches on Hsp70 transcription. HeLa Hsp70 promoter luciferase reporter, luminescence; scaled: vehicle 0, proteasome-inhibitor control 100%. activation, % at 10 µM. AID 1203. actives 0.04% (n = 200,000);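 active = activation above the mean across all tested compounds plus 3 SD, cutoff set per campaign, cut at about 5.5% in these data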
CHOP inh conf = confirmation of CHOP induction inhibitors. inhibition, % at 10 µM. actives 45% (n = 2,100). shares compounds with CHOP inhibitor. CHO-CHOP promoter luciferase reporter, tunicamycin-induced, luminescence;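 active = mean of three repeat readings of reporter signal inhibition above a set limit, cut at about 70% in these data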
Numbers stand for hits; i = inactive; nt = not tested or not shown.

SMILES	CHOP inhibitor	S1P4 antag	S1P4 ag	Hsp70 activator	CHOP inh conf
CCCCCCCCCn1c2c(c(=N)c3c1CCC3)CCCC2	106	i	i	i	i
O=C(NC1CCCC1)C(c1ccncc1)N(Cc1ccccc1)C(=O)c1ccc(-c2ccccc2)[nH]1 (stereo unspecified)	i	i	i	i	nt
O=C(CSC1=NS(=O)(=O)c2ccccc21)Nc1ccccc1	106.3	i	i	i	i
COc1cc(-c2noc(CCCC(=O)Nc3ccc(C(N)=O)cc3)n2)cc(OC)c1OC	i	i	i	nt	nt
Cn1nccc1NC(=O)NC(=O)c1c(Cl)cccc1Cl	i	i	i	nt	nt
OC1(c2cccc(C(F)(F)F)c2)CCN(c2ncnc3c2[nH]c2ccc(F)cc23)CC1	nt	i	i	i	102
CC(C)(C)c1nc2c(C#N)c(-c3ccc(Cl)cc3)ccn2n1	100.9	i	i	i	i
CC(=O)C1=C(C)NC(SCC(=O)c2ccc(-c3ccccc3)cc2)=C(C#N)C1c1cccnc1 (stereo unspecified)	97	i	i	i	i
CN=C(Nc1cc(C)nn1-c1ccccc1)c1ccccc1	i	i	i	i	nt
O=C1/C(=C/c2ccccc2)SC(=S)N1C1CCS(=O)(=O)C1 (stereo unspecified)	i	i	i	nt	nt
Cc1cc2n(n1)C(c1ccccc1)CC(c1ccc(Br)cc1)=N2 (stereo unspecified)	i	i	i	i	nt
O=[N+]([O-])c1c(NCCCO)cc(Sc2ccc(Cl)cc2)c2nonc12	110.7	i	i	i	141.0
N#C/C(=C\c1ccc(F)cc1)c1nc(-c2ccco2)cs1	105	i	i	i	i
O=c1[nH]c(/C(Cl)=C/c2cc(Cl)ccc2O)nc2cc(Cl)ccc12	100	i	i	i	i
CCNC(=S)Nc1cc(OCC)c(NC(=O)c2cccs2)cc1OCC	i	i	i	i	nt
COc1cccc(-n2c(C)nc3c(cnn3-c3ccc(Cl)cc3)c2=O)c1	i	i	i	i	nt
CN(C)c1ccc(/C=N/NC(=O)CCCO)cc1	i	i	i	i	nt
Cc1nn(Cc2ccc(Cl)cc2Cl)c(C)c1NC(=O)Cn1nc([N+](=O)[O-])c(Cl)c1C	100	i	i	i	i
COC(=O)c1ccc(N2CCCCC2)c(NS(=O)(=O)c2ccc(C)cc2)c1	i	i	i	i	nt
CCN(CC)S(=O)(=O)c1cccc(NC(=O)Nc2cccc(C(F)(F)F)c2)c1	99.9	i	i	i	124.0
O=C(CN1C(=O)c2ccccc2S1(=O)=O)c1ccc2c(c1)OCCCO2	104	i	i	nt	121
O=C(Nc1cc(Br)ccc1O)c1cnn2c(C(F)F)cc(C3CC3)nc12	i	i	i	i	nt
Cc1ccc(O)c(-c2cc(-c3ccccc3F)[nH]n2)c1	104.0	i	i	i	i
COc1ccc(NC(=O)CSc2nc(C)c3c(c2C#N)CCCC3)cc1	i	i	i	i	nt
Cc1ccc(/C=C\c2nccc3c2[nH]c2ccccc23)cc1	i	i	i	i	nt
SMILES	CHOP inhibitor	S1P4 antag	S1P4 ag	Hsp70 activator	CHOP inh conf
CCc1ccc(NSc2ccccc2[N+](=O)[O-])cc1	102.2	i	i	i	i
Cc1ccc2c(n1)sc1c(N)ncnc12	i	i	i	i	nt
Cc1ccc(NC(=O)c2ccc3c(c2)N(CC(=O)N2CCCCC2)C(=O)C(C)(C)O3)cc1	i	i	i	i	nt
N#CC(c1ccccc1O)N1N=C(c2ccccc2)CC1c1ccccc1 (stereo unspecified)	97.1	i	i	nt	i
COc1cc2c(cc1OC)C(c1ccccc1)N(C(=O)CCl)CC2 (stereo unspecified)	111	i	i	i	117
CCOC(=O)CS(=O)(=O)c1nc(-c2ccc(F)cc2)cc(C(F)(F)F)n1	nt	i	i	i	nt
COc1ccc(Oc2nc(C)cc(C)c2C#N)cc1	i	i	i	i	nt
Cc1ccccc1N1C(=O)CC(Sc2nnc(-c3ccccc3)o2)C1=O (stereo unspecified)	108.3	i	i	i	i
NC(=O)c1cc(-c2ccccc2)nc(N2CCCCCC2)n1	103	i	i	i	108
CC1=NOC(=O)/C1=C\c1ccc2c(c1)OCO2	101	i	i	i	i
CCOC(=O)C(=O)N/N=C/c1cccc(Br)c1	i	i	i	nt	nt
c1ccc(CNc2nc(N3CCN(Cc4ccccc4)CC3)nc3ccccc23)cc1	i	i	i	nt	nt
CC1(C)CC(=O)C2=C(C1)OC1=C(C(=O)CC(C)(C)C1)C2c1ccccc1	i	i	i	i	nt
O=C(O)C1(P(=O)(c2ccc(Cl)cc2)c2ccc(Cl)cc2)CC1	i	i	i	i	nt
COc1ccc(-c2nn(-c3ccccc3)cc2/C=N/NC(=O)c2ccc(Br)o2)cc1	107	i	i	i	127
CCCNC(=O)c1nnsc1S(=O)(=O)c1ccc(Cl)cc1	108	64	i	i	141
Cc1nc([N+](=O)[O-])c(Br)n1CC(=O)c1ccc2ccccc2c1	103.0	i	i	i	i
Nc1c(C(=O)Nc2ccc(S(=O)(=O)N3CCCC3)cc2)sc2nc3ccc(OC(F)(F)F)cc3cc12	106.0	i	i	i	112.3
Cc1ccc(S(=O)(=O)Nc2ccc(Cl)cc2)cc1NC(=O)c1cc2c(s1)CCCC2	103.5	i	i	i	i
O=C(CNC(=O)c1ccc(Cl)cc1)N/N=C/C=C/c1ccccc1	99	i	i	i	i
COc1cc(NC(=O)Cn2c(C)cc3ccccc3c2=O)cc(OC)c1OC	97	i	i	i	i
O=C(O)c1ccc(S(=O)(=O)NC2CCCCC2)cc1	i	i	i	i	nt
CCCc1cc(C(=O)N(C2CCCCC2)C2CCCCC2)no1	100	i	i	i	89
CC1=NOC(=O)/C1=C/c1ccc2c(c1)OCO2	100	i	i	i	i
O=C(c1ccccc1-n1cccc1)N1N=C(C(F)F)CC1(O)C(F)F (stereo unspecified)	i	i	i	i	nt
SMILES	CHOP inhibitor	S1P4 antag	S1P4 ag	Hsp70 activator	CHOP inh conf
COc1ccc(NS(=O)(=O)c2ccc(N3CCOCC3)c(NC(=O)c3ccc(F)cc3)c2)cc1	i	i	i	i	nt
CCOC(=O)C1(Cc2ccc(Cl)cc2)CCN(Cc2cnc(N)nc2)CC1	i	i	i	i	nt
COC(=O)/C(=C1/Oc2cc(C)oc(=O)c2S1)C(F)(F)F	111	i	i	i	112
O=C(Nc1ccc2c(c1)OCCO2)c1cc(-c2ccccn2)nc2ccc(Br)cc12	101	i	i	i	i
COCCCNC(=O)C1CC(=O)N(C2CCCC2)C1 (stereo unspecified)	i	i	i	i	nt
COC(=O)c1ccc2c(=O)n(CCCCCC(=O)N3CCN(c4ccccc4)CC3)c(=O)[nH]c2c1	105	i	i	i	113
COCCn1c(=NC(=O)/C=C/c2cccs2)sc2cc(NC(C)=O)ccc21	105	i	i	i	79
O=C(Nc1ccc(Cc2ccncc2)cc1)c1ccc(S(=O)(=O)N2CCCC2)cc1	i	i	i	i	nt
COc1ccc(Cc2nc(C(=O)Nc3ccc(OC)cc3)cs2)cc1	i	i	i	i	nt
CC(NC(=O)CCCOc1ccc(Cl)cc1)c1ccccc1 (stereo unspecified)	i	i	i	i	nt
